The values that follow come from PubChem BioAssay (Tox21).

Unmarked numbers belong to inactive results. Records with an inconclusive call do not appear. Activity calls are given as the source filed them. Unless noted, calls follow the shape of the dose curve; as a rule, active = well fitted curve in the direction sought with a large enough effect in the repeat runs; inconclusive = weak or mixed curves; inactive = no such curve, though single readings can be large; an effect the other way counts as inactive or inconclusive.

The nature of test [1]: qHTS assay for small molecules that induce genotoxicity in human embryonic kidney cells expressing luciferase-tagged ATAD5 (AID 651632). Also: nearly all actives have a fitted effect of over 15% in size. Put shortly:
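Cells were seeded at 2,000 per well, dosed with compound, and incubated 16 hr at 37C in 5% CO2. Luciferase activity was then quantified after a 30 min room-temperature incubation with Amplite.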

Test [2] can be described thus: qHTS assay for small molecule agonists of the p53 signaling pathway - cell viability (AID 651633; calls by dose curve; also: nearly all actives have a fitted effect of over 30% in size; also: potency is read from the fitted curve at half-maximal effect). Put shortly:
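p53RE-bla cells, seeded at 4,000 per well and rested 5 h at 37 C/5% CO2, received compounds in DMSO for 16 h at 37 C. CellTiter-Glo was then added, and luminescence was read after 30 min at room temperature to gauge cytotoxicity.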
On the technique in general: In qHTS, concentration-response curves come from the screen itself.

A short description of test [3]: qHTS assay for small molecules that induce genotoxicity in human embryonic kidney cells expressing luciferase-tagged ATAD5 - cell viability (AID 651634; calls by dose curve; also: nearly all actives have a fitted effect of over 25% in size; also: potency is read from the fitted curve at half-maximal effect). The procedure, abridged: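 Cells (HEK293T, luciferase-tagged ATAD5) are seeded at 2,000 per well, dosed with compound or DMSO vehicle, and incubated 15.5 hr at 37C and 5% CO2. CellTiter-Fluor is added for 30 min before fluorescence is measured.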

The nature of test [4]: qHTS assay for small molecule disruptors of the mitochondrial membrane potential - cell viability (AID 720634; calls by dose curve; also: nearly all actives have a fitted effect of over 20% in size; also: potency is read from the fitted curve at half-maximal effect). The procedure, abridged: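 Cytotoxicity was measured by ATP quantitation in HepG2 wells that had first been treated with compound for 1 hr and stained with m-MPI dye; CellTiter-Glo incubation was 30 min at room temperature.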
Test [5] can be described thus: qHTS assay to test for compound auto fluorescence at 590 nm (red) in HepG2 cells (AID 720674). Put shortly:
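Rose Bengal sodium served as the red fluorophore standard. HepG2 monolayers (overnight attachment, MEM with 10% FBS) were exposed to test compounds for 1 hr at 37 C and read at Ex 540/Em 590 nm.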

Test [6] in a line: qHTS assay to test for compound auto fluorescence at 535 nm (green) in HepG2 cells (AID 720675).
A short description of test [7]: qHTS assay to test for compound auto fluorescence at 460 nm (blue) in HEK293 cells (AID 720678). The procedure, abridged: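 HEK293 cells (2,000 per well, medium with 10% dialyzed FBS) attached for 4-5 hr at 37C, then received compound and stood overnight at 37C, 5% CO2. Blue fluorescence was read at Ex/Em 405/460 nm and expressed relative to triamterene.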
A short description of test [8]: qHTS assay to test for compound auto fluorescence at 590 nm (red) in HEK293 cells (AID 720679). Put shortly:
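HEK293 cells (2,000/well, medium with 10% dialyzed FBS) attached for 4-5 hr at 37C, received 23 nL compound and were incubated overnight at 37C, 5% CO2. Red fluorescence was then read at 540/590nm Ex/Em, referenced to Rose Bengal sodium.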

Test [9] can be described thus: qHTS assay to test for compound auto fluorescence at 535 nm (green) in HEK293 cells (AID 720680).
Test [10] can be described thus: qHTS assay to test for compound auto fluorescence at 460 nm (blue) in HEK293 cell free culture (AID 720681). Put shortly:
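Test compounds were pinned into cell-free culture medium (DMEM with 10% FBS) and fluorescence was read directly at Ex/Em 405/460 nm. Signals were expressed as fluorescence equivalents of triamterene, with DMSO vehicle as control.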

Test [11] in a line: qHTS assay to test for compound auto fluorescence at 535 nm (green) in HEK293 cell free culture (AID 720682). Put shortly: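 Measurement is a direct plate read of green fluorescence (485 nm in, 535 nm out) after compound addition to serum-supplemented DMEM lacking cells, with fluorescein used to express intensities.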
A short description of test [12]: qHTS assay to test for compound auto fluorescence at 590 nm (red) in HEK293 cell free culture (AID 720683). Put shortly: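 Tox21 10K library compounds were pinned into cell-free DMEM with 10% FBS and fluorescence was read at excitation 540 nm. Activity is expressed as Rose Bengal sodium equivalency.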
Test [13] is described as follows: qHTS assay to test for compound auto fluorescence at 590 nm (red) in HepG2 cell free culture (AID 720684). The procedure, abridged:
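Ex 540 / Em 590 nm read of compound in cell-free MEM (10% FBS). Rose Bengal sodium reference.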

A short description of test [14]: qHTS assay to test for compound auto fluorescence at 460 nm (blue) in HepG2 cell free culture (AID 720685). Put shortly:
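Cell-free plates of MEM plus 10% FBS received 23 nL compound or DMSO vehicle; blue-channel (405/460 nm) intensity scored against triamterene as reference fluorophore.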

The nature of test [15]: qHTS assay to test for compound auto fluorescence at 535 nm (green) in HepG2 cell free culture (AID 720686).
Test [16] in a line: qHTS assay to test for compound auto fluorescence at 460 nm (blue) in HepG2 cells (AID 720687). The procedure, abridged:
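Cells (2,000/well in MEM with 10% FBS) attached overnight at 37 C, then were exposed to compound or DMSO for 1 hr at 37 C, 5% CO2. Fluorescence read at Ex/Em 405/460 nm, expressed as triamterene-equivalent signal.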

Test [17] can be described thus: qHTS assay for small molecule disruptors of the mitochondrial membrane potential (AID 720635). Also: potency is read from the fitted curve at half-maximal effect. The procedure, abridged:
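HepG2 cells (2,000/well) attached overnight at 37C, then took compound for 1 hr at 37C, 5% CO2. Mito-MPS dye was added for 30 min; fluorescence was read at 490/535 nm (monomers) and 540/590 nm (aggregates).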

The target of test [18] is Glucocorticoid receptor (Homo sapiens) (UniProt P04150). In words: qHTS assay to identify small molecule agonists of the glucocorticoid receptor (GR) signaling pathway (AID 720691; active = well fitted activation curve with a large enough effect in the signal ratio in the repeat runs, not every such curve was filed as active; the % refers to the signal ratio). The settings on record: GR-bla HeLa, beta-lactamase reporter ratio, 18 h; activation: at 62.4 µM (top of the series). Put shortly: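 Steps: seed GR-bla HeLa cells, incubate 4 h at 37 C/5% CO2; pin-transfer DMSO-dissolved compounds; incubate 18 h at 37 C; add LiveBLAzer B/G FRET substrate; after 2 h at room temperature, measure fluorescence.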

The target is the same in test [19]. In words: qHTS assay to identify small molecule antagonists of the glucocorticoid receptor (GR) signaling pathway (AID 720692; active = well fitted inhibition curve with a large enough effect in the signal ratio in the repeat runs, not every such curve was filed as active; the % refers to the signal ratio; also: potency is read from the fitted curve at half-maximal effect). Put shortly:
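Antagonism was scored as loss of dexamethasone-driven (5 nM final) reporter signal in HeLa cells bearing a glucocorticoid response element–beta-lactamase construct, after 18 h compound exposure at 37 C and 2 h FRET substrate loading.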
% is scaled to controls: 0 for no effect and ±100 for the full control effect.

Glucocorticoid receptor (Homo sapiens), sequence (P04150 whole entry, looked up): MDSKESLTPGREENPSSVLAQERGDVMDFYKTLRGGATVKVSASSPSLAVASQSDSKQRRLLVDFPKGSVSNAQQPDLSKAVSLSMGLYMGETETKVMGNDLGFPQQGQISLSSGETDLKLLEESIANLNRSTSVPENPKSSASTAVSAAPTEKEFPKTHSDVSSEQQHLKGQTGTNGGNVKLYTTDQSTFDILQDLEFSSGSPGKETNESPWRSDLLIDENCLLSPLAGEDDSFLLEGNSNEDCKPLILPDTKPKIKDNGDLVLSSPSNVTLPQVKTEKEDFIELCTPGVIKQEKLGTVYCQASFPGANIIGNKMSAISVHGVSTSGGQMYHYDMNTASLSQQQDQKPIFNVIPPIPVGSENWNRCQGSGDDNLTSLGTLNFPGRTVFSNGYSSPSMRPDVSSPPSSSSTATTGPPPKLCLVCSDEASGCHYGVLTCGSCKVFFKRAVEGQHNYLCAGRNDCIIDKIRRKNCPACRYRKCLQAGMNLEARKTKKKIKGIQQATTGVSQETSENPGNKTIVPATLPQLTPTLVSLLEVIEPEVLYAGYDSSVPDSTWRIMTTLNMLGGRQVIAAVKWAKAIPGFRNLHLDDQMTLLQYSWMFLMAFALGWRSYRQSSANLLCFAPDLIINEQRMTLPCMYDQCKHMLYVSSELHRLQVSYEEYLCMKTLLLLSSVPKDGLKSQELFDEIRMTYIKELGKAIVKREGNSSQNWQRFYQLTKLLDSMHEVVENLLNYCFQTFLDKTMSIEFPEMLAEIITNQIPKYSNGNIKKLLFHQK

`CC(CN(C)C)CN1c2ccccc2CCc2ccccc21` (stereo unspecified): the Potency entry in test [1], in [2], in test [3] and in [4] was “inactive” in each case. In [5], the fluorescence, relative to Rose Bengal was 0.485% [at 18.6 µM]. In addition, the results for the fluorescence, % of fluorescein control in test [6] and in test [15] were -0.198% [at 18.6 µM] and -0.0071% [at 18.6 µM], respectively. Further, the fluorescence, % of triamterene in test [7] is -0.0464% [at 18.6 µM]. The fluorescence, % of fluorescent control in test [8] was -0.076% [at 18.6 µM]; in test [10], 0.133% [at 18.6 µM]; in test [12], 0.264% [at 18.6 µM]; in test [14], 0.118% [at 18.6 µM]; in test [16], -0.0977% [at 18.6 µM]. In test [9], the fluorescence, % of fluorescein was 0.0583% [at 18.6 µM]. Moreover, in test [11], the activity change is -0.0046% [at 18.6 µM, active compounds read high]. Also, in test [13], the fluorescence, % of Rose Bengal is 0.0079% [at 18.6 µM].

`Cc1ccc2ccc3cccc4ccc1c2c34`: the Potency entry in [1], in test [2], in test [3], in test [4], in test [6] and in test [7] was “inactive” each time. Moreover, the Potency entry in test [8], in test [9], in [10], in test [11], in test [12] and in test [13] was “inactive” each time. For the same compound, the Potency entry in [14], in [15], in [16] and in test [18] was “inactive” throughout. Also, the Potency in test [17] is 38.5 µM (active).

Consider `c1cc2c3c(c1)ccc1cccc(c13)C2`, for which the Potency entry in test [1], in [2], in test [3], in test [5], in test [6] and in [7] was “inactive” in each case. For the same compound, the Potency entry in test [8], in test [9], in [10], in test [11], in test [12] and in test [13] was “inactive” each time. Also, the Potency entry in test [14], in test [15], in test [16] and in [18] was “inactive” each time. The Potency in [17] is 62.4 µM (active).

For `O=C(O)Cc1ccc(OCCNC[C@H](O)c2ccccc2)cc1`, the Potency entry in test [1], in test [2], in [3], in [17], in test [5] and in [6] was “inactive” throughout. Besides, the Potency result in [7], in test [8], in test [9], in test [10], in [11] and in test [12] was “inactive” in each case. Moreover, the Potency entry in test [13], in test [14], in test [15], in test [16], in test [18] and in test [19] was “inactive” each time.

`Cc1c(C)n(Cc2ccccc2)c2ccc(C(=O)OCCN(C)C)cc12`: the Potency result in [1], in test [2], in [3], in test [4], in test [5] and in test [6] was “inactive” each time. Further, the Potency result in test [7], in test [8], in [9], in test [10], in [11] and in [12] was “inactive” in each case. The Potency result in test [13], in test [14], in test [15], in test [16] and in test [18] was “inactive” in each case.

Regarding `COc1cc(C(=O)NS(=O)(=O)c2ccccc2C)ccc1Cc1cn(C)c2ccc(NC(=O)OC3CCCC3)cc12`, the Potency entry in test [1], in test [3], in test [6], in [7], in test [8] and in test [9] was “inactive” in each case. For the same compound, the Potency entry in test [10], in test [11], in test [12], in test [13], in [14] and in test [15] was “inactive” each time. Further, the Potency result in test [16] and in test [18] was “inactive” each time. Besides, the values for the Potency in test [2], in [17] and in test [19] were 5.96 µM (active), 9.44 µM (active) and 12 µM (active), respectively.

With `CCN(CC)CCCN(c1ccccc1)C1Cc2ccccc2C1`, the Potency result in test [1], in [5], in test [6], in [7], in test [9] and in test [10] was “inactive” in each case. Further, the Potency entry in test [11], in test [12], in [13], in [14], in [15] and in test [16] was “inactive” throughout. The values for the Potency in test [2], in test [3] and in test [4] were 13.3 µM (active), 23.7 µM (active) and 29.8 µM (active), respectively.

Take `Cc1ccc(N)cc1O`: the Potency result in test [1], in test [2], in [3], in test [6], in test [8] and in test [9] was “inactive” throughout. For the same compound, the Potency entry in test [10], in [11], in [12], in test [13], in test [14] and in [15] was “inactive” each time. The Potency entry in test [16] and in test [18] was “inactive” in each case. Moreover, the Potency in [17] is 17.2 µM (active).

Take `NCCCCCCNCCCCCCN`: the Potency entry in [1], in test [2], in test [3], in test [4], in [17] and in [5] was “inactive” in each case. Further, the Potency result in test [6], in [7], in test [8], in test [9], in test [10] and in [11] was “inactive” throughout. Moreover, the Potency result in test [12], in test [13], in test [14], in test [15], in test [16] and in [18] was “inactive” each time. For the same compound, the Potency result in [19] was “inactive”.

Consider `Cc1nc(Nc2ncc(C(=O)Nc3c(C)cccc3Cl)s2)cc(N2CCN(CCO)CC2)n1`, for which the Potency entry in test [1], in [2], in test [4], in [5], in [6] and in test [7] was “inactive” in each case. Also, the Potency result in test [8], in [9], in test [10], in test [11], in test [12] and in [13] was “inactive” throughout. In addition, the Potency result in [14], in test [15] and in test [16] was “inactive” in each case.
